Data reported in PubChem BioAssay (EPA / NIEHS).
Several values for one entry are separate records, joined by “and”; a condition that tells them apart may be missing. Equal values may be shown once. Some structures have more than one record in an assay (separate samples or runs), and their calls can disagree. Activity calls are given as the source filed them. How the source made its calls: active means hit-call score of the fitted dose curve at least 0.9, where 1 is the maximum; inactive means score below 0.9.

Read-out: Matrix Metallopeptidase 1 (MMP1), MMP1 (gene 4312)
Test: BSK_BE3C_MMP1: BioMAP Diversity Plus: BE3C Assay for Matrix Metallopeptidase 1 (MMP1) Biomarker Activity (AID 2283024)
Conditions: primary human bronchial epithelial cells; actives raise or lower the signal
Experimental: BSK_BE3C is a cell-based, multiplexed-readout assay that uses bronchial epithelial cell, a human lung primary cell, with measurements taken at 24 hours after chemical dosing in a 96-well plate.BSK_BE3C_MMP1 is an assay component measured in the BSK_BE3C assay. It measures MMP-1 antibody related to regulation of gene expression using ELISA technology.Data from the assay component BSK_BE3C_MMP1 was analyzed into 1 assay endpoint. This assay endpoint, BSK_BE3C_MMP1, was analyzed with bidirectional fitting relative to DMSO as the negative control and baseline of activity. Using a type of binding reporter, gain or loss-of-signal activity can be used to understand changes in the signaling as they relate to the gene MMP1. Furthermore, this assay endpoint can be referred to as a primary readout, because this assay has produced multiple assay endpoints where this one serves a signaling function. To generalize the intended target to other relatable targets, this assay endpoint is annotated to the protease intended target family, where the subfamily is matrix metalloproteinase.
The levels of cell surface (or secreted, indicated by the prefix "s") biomarker endpoints were measured by ELISA. Overt cytotoxicity to cells in confluent adherent cultures (all systems other than the BT system) was assessed by measuring total protein levels using sulforhodamine B (SRB) staining in parallel cultures at the time of biomarker measurements, indicated as SRB endpoints. For proliferation assays for adherent cell types, individual cell types are cultured at sub-confluence and relative cell numbers quantified by SRB staining at time points optimized for each system (48 h: 3C and CASM3C systems; 72 h: BT and HDF3CGF systems; 96 h: SAg system). SRB was performed by staining cells with 0.1% SRB after fixation with 10% TCA and reading wells at 560 nm.Viability and proliferation of PBMC (T cells) was quantified by Alamar Blue reduction for the SAg and BT systems. For PBMC viability (referred to as PBMC Cytotoxicity within the assay endpoint names), cells were plated (75,000/well in a 96-well plate) and then chemical samples added for 1 h before addition of activators, SEB and TSST-1 (20 ng/mL final concentration each). Cells were incubated for 90 h. Then, Alamar Blue (20 uL/well) (Invitrogen, Cat DAL1100) was added for 6 h, and the plates were read with a fluorescence microplate reader at 546/580 nm (excitation/emission). For PBMC proliferation, cells were plated and activated as above but incubated for only 16 h prior to addition of Alamar Blue. Plates were read after 6 h.

| SMILES | outcome | AC50 |
| --- | --- | --- |
| CCCCc1ccccc1 | inactive | – |
| C=CC(=O)OCC(F)(F)C(F)F | inactive | – |
| [N-]=[N+]=[N-] | inactive | – |
| COP(=O)(CCC(=O)NCO)OC | inactive | – |
| COC(=O)C(F)(F)C(F)(F)OC(F)(C(F)(F)F)C(F)(F)OC(F)=C(F)F (stereo not given) | – | 1.48 µM (active) and 2.55 µM (active) |
| Cc1cccc(N)c1 | inactive | – |
| O=[N+]([O-])c1ccc(Cl)c(Cl)c1 | inactive | – |
| CCCN(CCC)c1c([N+](=O)[O-])cc(C(C)C)cc1[N+](=O)[O-] | inactive | – |
| COP(N)(=S)OC | inactive | – |
| c1nc[nH]n1 | inactive | – |
| CC(C)(C)c1ccc(O)cc1 | inactive | – |
| CCCCC(CC)COC(=O)c1c(Br)c(Br)c(Br)c(Br)c1C(=O)OCC(CC)CCCC (stereo not given) | inactive | – |
| CN(C)C(=O)Cl | inactive | – |
| OCC(F)(F)OC(F)(F)C(F)(F)OC(F)(F)C(F)(F)OC(F)(F)CO | inactive | 39.8 µM (active) |
| Cc1ccc(O)cc1C | inactive | – |
| CC(Cc1ccc(OCC(=O)O)cc1)NCC(O)c1csc(C(F)(F)F)n1 (stereo not given) | inactive | – |
| ClC(Cl)c1ccccc1 | inactive | – |
| Nc1cc2c3c(c1)C(c1ccccc1)=N[C@@H](NC(=O)c1cccnc1)C(=O)N3CC2 | inactive | – |
| Cc1ccc([N+](=O)[O-])cc1C | inactive | – |

| SMILES | outcome | AC50 |
| --- | --- | --- |
| CCCCCCCc1ccc(O)cc1 | – | 37.5 µM (active) |
| OCC(F)(F)OC(F)(F)C(F)(F)OC(F)(F)C(F)(F)OC(F)(F)F | inactive | – |
| CCCCN(CCCC)SN(C)C(=O)Oc1cccc2c1OC(C)(C)C2 | inactive | – |
| CCCCN(CCCC)N=O | inactive | – |
| O=P(Oc1ccccc1)(Oc1ccccc1)Oc1ccccc1 | inactive | – |
| O=C(O)C=CC(F)(C(F)(F)F)C(F)(F)F | inactive | – |
| O=c1ssc(Cl)c1Cl | – | 9.81 µM (active) |
| CSC(C)(C)C=NO | inactive | – |
| c1cc2c3c(cccc3c1)CC2 | inactive | – |
| CCOS(=O)(=O)OCC | inactive | – |
| CCOc1ccc(C(C)(C)COCc2cccc(Oc3ccccc3)c2)cc1 | inactive | – |
| C=CC(=O)OCC(CC)(COC(=O)C=C)COC(=O)C=C | – | 11.4 µM (active) |
| CCC(C)(C)c1ccc(O)cc1 | inactive | – |
| c1ccc(OP(Oc2ccccc2)Oc2ccccc2)cc1 | inactive | – |
| CCOP(=S)(NC(C)C)Oc1ccccc1C(=O)OC(C)C (stereo not given) | inactive | – |
| O=C(O)C(F)(OC(F)(F)C(F)(F)C(F)(F)F)C(F)(F)F (stereo not given) | inactive | 10.7 µM (active) |
| CCCCC(CC)COP(=O)(Oc1ccccc1)Oc1ccccc1 (stereo not given) | – | 1.91 µM (active) |
| CCC1(c2ccccc2)C(=O)N=C(O)NC1=O (stereo not given) | inactive | – |
| CCNc1nc(Cl)nc(NC(C)(C)C)n1 | inactive | – |
